# According to PubChem BioAssay (NCATS):
# “And” between values parts separate entries of the source, which are not always exact repeats. Identical values can stand only once. Results filed as inconclusive are left out. The source made the active and inactive calls. Unless noted, how the calls were made is not given here.
# Columns and labels:
# [1] = qHTS profiling for inhibitors of Plasmodium falciparum (3D7) proliferation (AID 743322);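 further: infected erythrocytes exposed to compound for 72 h before lysis; 100% = DMSO vehicle wells and 0% = 0.29 µM artemisinin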; conditions: P. falciparum 3D7 proliferation; at 28.7 µM (top of the series)
# How it was run: (§1)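 Erythrocytes infected with P. falciparum (0.3% parasitemia, 2.5% hematocrit) incubated with compounds 72 h at 37 C, 5% CO2. Lysis with saponin/Triton buffer containing SYBR Green I, overnight at room temperature in the dark; DNA fluorescence (485/535 nm) normalised to 0.29 uM artemisinin and DMSO.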
# [2] = qHTS profiling for inhibitors of Plasmodium falciparum (DD2) proliferation (AID 743323); conditions: lower = more inhibition; at 28.7 µM (top of the series)
# How it was run: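 SYBR Green fluorescence (ex 485, em 535 nm) of lysed cultures gives parasite DNA content; wells normalized to artemisinin (0.29 uM) and DMSO controls. Infected red cells: 0.3% parasitemia, 2.5% hematocrit, 72 h, 37 C.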
# [3] = qHTS profiling for inhibitors of Plasmodium falciparum (HB3) proliferation (AID 743324; active means well fitted curve in the direction sought with a large enough effect; an effect the other way counts as inactive or inconclusive;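 further: 100% = DMSO vehicle wells and 0% = artemisinin-treated control wells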); conditions: Plasmodium falciparum HB3 blood-stage proliferation; at 28.7 µM (top of the series)
# How it was run: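 P. falciparum HB3 grown in erythrocytes (0.3% parasitemia, 2.5% hematocrit final) with compound for 72 h at 37 C, 5% CO2. Parasite DNA detected by SYBR Green after saponin/triton lysis overnight; normalized to 0.29 uM artemisinin and DMSO.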
# [4] = qHTS profiling of the MIPE4 collection as inhibitors of Plasmodium falciparum (3D7) proliferation (AID 743344);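 further: scaled between DMSO vehicle wells and 0.29 µM artemisinin as full inhibition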; conditions: P. falciparum 3D7 in erythrocytes, SYBR Green DNA fluorescence, 72 h; at 28.5 µM (top of the series) unless noted
# How it was run: as §1
# [5] = qHTS profiling of the MIPE4 collection as inhibitors of Plasmodium falciparum (DD2) proliferation (AID 743345); conditions: P. falciparum Dd2 in erythrocytes, SYBR Green DNA, 72 h; at 28.5 µM (top of the series) unless noted
# How it was run: as §1
# [6] = qHTS profiling of the MIPE4 collection as inhibitors of Plasmodium falciparum (DD2) proliferation (Rep 2) (AID 743346); conditions: P. falciparum Dd2 in erythrocytes, SYBR Green DNA, 72 h; at 28.5 µM (top of the series) unless noted
# How it was run: as §1
# [7] = qHTS profiling of the MIPE4 collection as inhibitors of Plasmodium falciparum (HB3) proliferation (AID 743347);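 further: plate controls were DMSO vehicle wells for no effect and artemisinin wells for full effect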; conditions: P. falciparum HB3 in erythrocytes, SYBR Green DNA, 72 h; at 28.5 µM (top of the series) unless noted
# How it was run: as §1
# [8] = High-throughput drug toxicity screening in the BPDCN cell line Gen2.2 (AID 1224824); conditions: Gen2.2 BPDCN cells; at 45.8 µM (top of the series) unless noted;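 further: cells exposed to compounds for 48 h before reading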
# How it was run: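 Gen2.2, 500 cells/well, phenol red-free RPMI/10% FBS/Pen-Strep; 48 h cpd, 37 °C/5% CO2; CTG lum, 15 min RT. Norm: DMSO = 100%, bortezomib 9.2 uM final = 0%.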
# [9] = High-throughput drug toxicity screening in the BPDCN cell line Cal-1 (AID 1224825); conditions: Cal-1 BPDCN cell viability, qHTS; at 45.8 µM (top of the series) unless noted
# How it was run: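 Cal-1 cells, 500 per well in phenol-red-free RPMI with 10% FBS, exposed to compounds for 48 hours at 37C, 5% CO2. Viability read by CellTiter-Glo luminescence; percent activity normalized to DMSO (100%) and 9.2 uM bortezomib final (0%).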
# [10] = qHTS assay for cell viability of the p53RE-bla HCT-116 cell line (AID 743292; active means well fitted curve in the direction sought with a large enough effect; an effect the other way counts as inactive or inconclusive; further: nearly all actives have a fitted effect of over 55% in size; further: potency means the concentration at half of the fitted maximal effect)
# How it was run: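 CellSensor p53RE-bla HCT-116 cells, 4,000/well, preincubated 5 h at 37 C, then exposed to compounds in DMSO for 16 h at 37 C. Viability read as CellTiter-Glo luminescence (intracellular ATP) after 30 min at room temperature.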
compound,measurement,setting,value
CC(C)C[C@H](NC(=O)[C@H](CCc1ccccc1)NC(=O)CN1CCOCC1)C(=O)N[C@@H](Cc1ccccc1)C(=O)N[C@@H](CC(C)C)C(=O)[C@@]1(C)CO1,remaining parasite growth % (stronger effect = lower value),[1],-0.503%
same,"activity, percent of control",[2],-1.29%
same,"remaining proliferation (% of control), lower = more inhibition",[3],0.46%
same,"parasite growth, % of DMSO control",[4],5.1%
same,"parasite growth remaining, % of DMSO control (lower = more inhibition)",[5],7.08%
same,"parasite growth, % of control (lower = inhibition)",[6],9.09%
same,"growth, % of control",[7],6.02%
same,"cell viability, % of control (lower = more cytotoxic)",[8],5.77%
same,viability (% of control),[9],3.67%
COc1ccc2c(c1)c(CC(=O)OCC(=O)O)c(C)n2C(=O)c1ccc(Cl)cc1,"parasite growth, % of DMSO control",[4],78.3%
same,"parasite growth remaining, % of DMSO control (lower = more inhibition)",[5],104%
same,"parasite growth, % of control (lower = inhibition)",[6],68.6%
same,"cell viability, % of control (lower = more cytotoxic)",[8],144%
same,viability (% of control),[9],119%
CCn1cc(C(=O)O)c(=O)c2cc(F)c(N3CCNCC3)cc21,"cell viability, % of control (lower = more cytotoxic)",[8],113%
CCCc1cc(C(N)=S)ccn1,"parasite growth, % of DMSO control",[4],6.05%
same,"parasite growth remaining, % of DMSO control (lower = more inhibition)",[5],65.8%
same,"parasite growth, % of control (lower = inhibition)",[6],14%
same,"cell viability, % of control (lower = more cytotoxic)",[8],119%
same,viability (% of control),[9],93.7%
CC1CC2C3CCC4=CC(=O)C=C[C@]4(C)[C@@]3(F)[C@@H](O)C[C@]2(C)[C@@]1(O)C(=O)CO (stereo partly specified),"parasite growth, % of DMSO control",[4],85.2%
same,"parasite growth remaining, % of DMSO control (lower = more inhibition)",[5],90.6%
same,"parasite growth, % of control (lower = inhibition)",[6],85.8%
same,"growth, % of control",[7],102%
same,"cell viability, % of control (lower = more cytotoxic)",[8],115%
same,viability (% of control),[9],56.6%
COc1ccccc1OCC(O)COC(N)=O (stereo unspecified),"parasite growth, % of DMSO control",[4],94.6%
same,"parasite growth remaining, % of DMSO control (lower = more inhibition)",[5],96.9%
same,"parasite growth, % of control (lower = inhibition)",[6],142%
same,"growth, % of control",[7],111%
same,"cell viability, % of control (lower = more cytotoxic)",[8],109%
same,viability (% of control),[9],124%
CC(C)(Sc1cc(C(C)(C)C)c(O)c(C(C)(C)C)c1)Sc1cc(C(C)(C)C)c(O)c(C(C)(C)C)c1,"parasite growth, % of DMSO control",[4],23.4%
same,"parasite growth remaining, % of DMSO control (lower = more inhibition)",[5],26.6%
same,"parasite growth, % of control (lower = inhibition)",[6],24.6%
same,"cell viability, % of control (lower = more cytotoxic)",[8],48.3%
same,viability (% of control),[9],45.2%
Clc1ccccc1CN1CCc2sccc2C1,"cell viability, % of control (lower = more cytotoxic)",[8],91.7%
CNS(=O)(=O)CCc1ccc2[nH]cc(C3CCN(C)CC3)c2c1,"parasite growth, % of DMSO control",[4],97.5%
same,"parasite growth remaining, % of DMSO control (lower = more inhibition)",[5],87.2%
same,"parasite growth, % of control (lower = inhibition)",[6],92.8%
same,"cell viability, % of control (lower = more cytotoxic)",[8],238%
same,viability (% of control),[9],23.9%
COC(=O)Nc1nc2ccc(S(=O)c3ccccc3)cc2[nH]1 (stereo unspecified),"parasite growth, % of DMSO control",[4],67%
same,"parasite growth remaining, % of DMSO control (lower = more inhibition)",[5],82.8%
same,"parasite growth, % of control (lower = inhibition)",[6],68.5%
same,"cell viability, % of control (lower = more cytotoxic)",[8],86.3%
same,viability (% of control),[9],22.2%
Cc1ccnc2c1NC(=O)c1cccnc1N2C1CC1,Potency,[10],inactive
same,"cell viability, % of control (lower = more cytotoxic)",[8],1.63%
same,viability (% of control),[9],7.09%
CN(C)c1ccc(C(=C2C=CC(=[N+](C)C)C=C2)c2ccc(N(C)C)cc2)cc1,Potency,[10],25.1 µM (active) and 35.5 µM (active)
same,"parasite growth, % of DMSO control",[4],2.71%
same,"parasite growth remaining, % of DMSO control (lower = more inhibition)",[5],5.08%
same,"parasite growth, % of control (lower = inhibition)",[6],6.31%
same,"cell viability, % of control (lower = more cytotoxic)",[8],1.19%
same,viability (% of control),[9],1.42%
NC(=O)N1c2ccccc2CC(=O)c2ccccc21,"parasite growth, % of DMSO control",[4],92.2%
same,"parasite growth remaining, % of DMSO control (lower = more inhibition)",[5],96.7%
same,"parasite growth, % of control (lower = inhibition)",[6],187%
same,"growth, % of control",[7],102%
same,"cell viability, % of control (lower = more cytotoxic)",[8],104%
same,viability (% of control),[9],112%
CCc1c2c(nc3ccc(OC(=O)N4CCC(N5CCCCC5)CC4)cc13)-c1cc3c(c(=O)n1C2)COC(=O)[C@]3(O)CC,"parasite growth, % of DMSO control",[4],66.3%
same,"parasite growth remaining, % of DMSO control (lower = more inhibition)",[5],59.3%
same,"parasite growth, % of control (lower = inhibition)",[6],67.7%
same,"cell viability, % of control (lower = more cytotoxic)",[8],21.9%
same,viability (% of control),[9],8.86%
CN(Cc1cc(Br)cc(Br)c1N)C1CCCCC1,"parasite growth, % of DMSO control",[4],44.4%
same,"parasite growth remaining, % of DMSO control (lower = more inhibition)",[5],113%
same,"parasite growth, % of control (lower = inhibition)",[6],25.7%
same,"cell viability, % of control (lower = more cytotoxic)",[8],226%
same,viability (% of control),[9],107%
CC(C)OC(=O)OCOP(=O)(CO[C@H](C)Cn1cnc2c(N)ncnc21)OCOC(=O)OC(C)C,"cell viability, % of control (lower = more cytotoxic)",[8],162%
same,viability (% of control),[9],42.8%
COC(=O)Nc1nc2ccc(C(=O)c3ccccc3)cc2[nH]1,"parasite growth, % of DMSO control",[4],61.1%
same,"parasite growth remaining, % of DMSO control (lower = more inhibition)",[5],97.7%
same,"parasite growth, % of control (lower = inhibition)",[6],71%
same,"growth, % of control",[7],84.4%
same,"cell viability, % of control (lower = more cytotoxic)",[8],176%
same,viability (% of control),[9],22%
